Measured values reported in PubChem BioAssay AID602399 (Sanford-Burnham Center for Chemical Genomics, 2012).
Screen size: about 360,000 compounds; about 2,800 (0.78%) were called active. This is one part of a sample in which actives are shown more often than they occur. Unmarked numbers belong to inactive results. Rule as the data show it: active = inhibition above about 26%; inactive = the rest.

What follows are compounds tested on Nicotinate-nucleotide adenylyltransferase NadD (Staphylococcus aureus N315) (assay: inhibitors of S. aureus NadD, primary screen, biochemical, colorimetric, uHTS (AID 602399)). Settings: purified NadD enzyme, colorimetric absorbance read-out; at 20 µM; hits give high values.

Structure (SMILES) | inhibition
CC(C)(C)C1C/C(=C/c2ccco2)C(=O)/C(=C/c2ccco2)C1 (stereo not drawn) | 41.6% (active)
CCOc1ccc(-c2n[nH]c(=S)n2/N=C/c2cc3c(cc2[N+](=O)[O-])OCO3)cc1 | 33.3% (active)
O=C(O)CC/C(=C\c1cc2c(cc1Br)OCO2)c1nc2ccccc2s1 | 7.94%
Cc1c(C#N)c(NC(=O)c2ccccc2)n(Cc2ccccc2)c1C | -5.49%
C=CCOc1ccccc1NC(=O)CN1C(=O)CNC1=O | -2.12%
CCOc1ccc2nc(N3CCCN(C(=O)Nc4ccccc4C)CC3)c(C#N)cc2c1 | 36.8% (active)
CN(CCC1CCOCC1)Cc1cn[nH]c1-c1ccc(-c2ccccc2)cc1 | -6.91%
Cc1cc2nc(-c3ccco3)c(Cc3cccc(F)c3)n2c(C)c1Br | 50.5% (active)
Clc1ccc(C2=CSC3=Nc4cccc5cccc(c45)N23)cc1 | 46.9% (active)
COc1ccc(Br)cc1/C=N/Nc1ccc(S(=O)(=O)Nc2ccccc2C(=O)O)cc1[N+](=O)[O-] | 37.4% (active)
Cc1csc(NC(=O)CSc2ccc(-c3ccc(F)cc3)nn2)n1 | 0.514%
CCOc1ccc(NC(=O)c2ccc(CSc3nnnn3C)cc2)cc1 | -3.76%
Cc1ccc(Nc2nc(-c3sc(NC(=O)c4ccccc4)nc3C)cs2)cc1 | 36.9% (active)
COC(=O)CCCC1=CC2=C(c3ccccc3)C(=O)C(C)(OC(=O)C3CCCC3)C(=O)C2=CN1c1ccc(OC)cc1 (stereo not drawn) | 6.8%
O=C(N1CCOCC1)N(Cc1ccccc1)c1ccccn1 | -0.327%
Cc1ccccc1OCC(=O)N(Cc1cccc(F)c1)C1CCS(=O)(=O)C1 (stereo not drawn) | -3.33%
CN(C)S(=O)(=O)c1ccc(N/C=C(\[N+](=O)[O-])S(=O)(=O)c2ccccc2)cc1 | -3.76%
O=C(COC(=O)c1ccccc1)Nc1ccccc1Sc1ccccc1 | -7.21%
O=C(N/N=C/C=C/c1ccco1)c1cccs1 | 5.08%
Cc1cc(NC(=O)COC(=O)/C=C/c2ccc(C)o2)no1 | -5.17%
CCN(CC)c1ccc(C(=O)NNC(=O)CCc2nc3ccccc3c(=O)[nH]2)cc1 | -1.03%
COc1ccc(C(=O)c2c(C)c(CCC#N)n3ccccc23)c(OC)c1 | -8.39%

Structure (SMILES) | inhibition
CC(=O)Nc1cccc(C(=O)OCC(=O)c2ccc3c(c2)OCO3)c1 | -7.21%
CNC[C@H]1Oc2c(NC(=O)C3CCCCC3)cccc2C(=O)N([C@H](C)CO)C[C@@H]1C | 0.223%
Cc1ccc(NC(=O)CN(C)S(=O)(=O)c2cnc[nH]2)cc1C | -2.1%
Cc1cc(C(=O)CSc2nc(N)cc(=O)[nH]2)c(C)n1CCc1ccc(Cl)cc1 | 45.2% (active)
Cc1ccc(N(CC(=O)NCC2CCCO2)C(=O)CNS(=O)(=O)c2ccc(Cl)cc2)cc1 (stereo not drawn) | 2.66%
O=C(CNC(=O)c1cccs1)N/N=C/c1cccc(Br)c1 | -5.24%
COc1ccccc1N(CC(=O)N1CCCCC1)S(=O)(=O)c1ccccc1 | 0.503%
CCOC(=O)N1CCN(S(=O)(=O)c2cc3c(cc2C)NC(=O)CO3)CC1 | 6.26%
COc1cccc(/C=C/C(=O)Nc2ccc3c(c2)OCCO3)c1 | -5.58%
Cc1ccc2nc(/C(C#N)=C\c3ccc(OC(=O)c4cccs4)cc3)[nH]c2c1 | 40.4% (active)
COc1ccc(Cl)cc1C=CC=NNC(=O)c1ccncc1 | 9.06%
O=C(CC(NS(=O)(=O)c1ccc(Cl)cc1)c1ccco1)NC1CCCC1 (stereo not drawn) | 1.19%
COC(=O)c1ccc(CSc2nnc(NC(C)C)s2)cc1 | -1.36%
O=C(CSc1nnc(COc2ccc(Cl)cc2)n1Cc1ccco1)N1CCNC1=O | 4.26%
CCOc1ccccc1Nc1nnc(SCc2ccc(C(=O)OC)o2)s1 | -2.72%
CN(C)c1ccc(-n2cccc2/C=N/n2cnnc2)cc1 | -0.713%
Cc1cc(OCCCC(=O)Nc2cc(S(=O)(=O)N3CCOCC3)ccc2N2CCOCC2)ccc1Cl | -12.2%
CC1CN(S(=O)(=O)c2ccc(C(=O)NN3CCN(C)CC3)cc2)CC(C)O1 (stereo not drawn) | -3.52%
Cc1c(OC(C)C(=O)NCC2CCC(C(=O)O)CC2)ccc2c1oc(=O)c1ccccc12 (stereo not drawn) | 4.05%
CCC(C(=O)OC)n1cnc2c(oc3ccccc32)c1=O (stereo not drawn) | -0.579%
CCOc1ccc2nc(C(=O)N3CCCC(C)C3)sc2c1 (stereo not drawn) | -8.67%
CC(=O)c1ccc(N2C(=NC(=O)C(C)C)SC3CS(=O)(=O)CC32)cc1 (stereo not drawn) | -3.55%

Structure (SMILES) | inhibition
CCCCc1ccc(S(=O)(=O)NC(=O)C2(C)CCN2C(=O)c2c(C)noc2C)cc1 (stereo not drawn) | -0.915%
O=c1[nH]c(CCl)nc2cc(-c3ccc(Cl)cc3)sc12 | 1.98%
Cn1cccc1Cc1nnc(SCC(=O)NCc2ccc3c(c2)OCO3)n1CCc1ccccc1 | 7.11%
C#Cc1cc(N2CCN(C(=O)c3ccoc3)CC2)n2nc(-c3cccc(Cl)c3)cc2n1 | 35.4% (active)
COc1ccc(NS(=O)(=O)c2ccc(O)c(C(=O)OCC(=O)NC3CCCCC3)c2)cc1 | -4.71%
CC(=O)Nc1ccc(C(=O)Nc2nc(-c3cc(C)n(Cc4ccccc4)c3C)cs2)cc1 | 41.8% (active)
Cc1ccc(N2CCN(c3ccc([N+](=O)[O-])cn3)CC2)c(C)c1 | 1.39%
Cc1ccc(N2C(=O)S/C(=C/c3cn(C)c4ccccc34)C2=O)cc1 | 2.76%
C=C(C)CNC(=S)N/N=C/c1ccccc1OCC(=O)O | 11.3%
CC(C)COC(=O)c1ccc(NC(=O)C2C3C=CC(C3)C2C(=O)O)cc1 (stereo not drawn) | 3.38%
COc1ccc(Cc2nnc(SCC(=O)N(c3ccccc3)C(C)C)n(N)c2=O)cc1 | -0.371%
COc1ccc(-c2nc3cnccn3c2NC(C)(C)CC(C)(C)C)cc1O | -3.5%
Cc1cccc(CCNS(=O)(=O)c2ccc3c(c2)NC(=O)CO3)c1 | -0.563%
CC(C)CC1C(=O)N(Cc2cn(CC3CCCCC3)nn2)CCS(=O)(=O)N1Cc1ccc(-c2ccc(Cl)cc2)cc1 (stereo not drawn) | 2.74%
CC(Sc1nncn1C)C(=O)NCCC1=CCCCC1 (stereo not drawn) | -5.51%
COCCN(C(=O)C(C)N1C(=O)c2ccccc2C1=O)c1c(N)n(CC(C)C)c(=O)[nH]c1=O (stereo not drawn) | 0.415%
Cc1cccc(-c2c(NC(=O)c3ccco3)oc3ccc(Cl)cc3c2=O)c1 | -6.28%
CSCC[C@H](NC(=O)NCCc1ccc(F)cc1)C(=O)O | -3.24%
Cc1ccc(S(=O)(=O)N/N=C\c2cc3c(cc2[N+](=O)[O-])OCO3)cc1 | -4.98%
O=C1OC(NC(=O)c2ccccc2)C(N2CCOCC2)=C1Cl (stereo not drawn) | -2.17%
CCNc1nc(N)nc(Oc2ccc(OCC)nn2)n1 | -1.59%
Cc1ccc(C)c(OCCC(=O)OCC(=O)c2ccc3c(c2)NC(=O)CO3)c1 | -5.39%

Structure (SMILES) | inhibition
CC/C(=N\NC(=O)c1ccccc1Cl)c1ccc(Br)s1 | -6.6%
CC(C)CN1CCNC(=O)C1CC(=O)N(C)CC1CCOCC1 (stereo not drawn) | -2.31%
CCOC(OCC)c1ccc(/C=C\c2nccc(N)n2)cc1 | -3.79%
Cc1cc(O)c(Sc2ccccc2)c(=O)o1 | -2.78%
O=C(CC1C(=O)NCCN1CC(c1ccccc1)c1ccccc1)NCCc1cn[nH]c1 (stereo not drawn) | 7.62%
Cn1c(SCC(=O)N/N=C/c2ccc(O)c(O)c2)nc2ccccc21 | -4.08%
O=C1CCC(C(=O)N2CCN(c3ccccc3Cl)CC2)CN1CC1CCCCC1 (stereo not drawn) | 5.68%
Cc1ccc(C(=O)N/C(=C/c2ccco2)C(=O)NCCc2c[nH]c3ccccc23)cc1C | 2.77%
CC1Cc2[nH][nH]c(=O)c2C(C2CC2)O1 (stereo not drawn) | -3.07%
Nc1nonc1-n1nnc(C(=O)N/N=C/c2cc(Br)ccc2O)c1CSC1=NCCS1 | 37.3% (active)
COC(=O)/C=C\C(=O)Nc1cccc([N+](=O)[O-])c1 | 7.18%
Cc1nccc(-c2ccc(-n3c(C)ccc3C)cc2)n1 | 3.88%
Cc1cc2nc(-c3ccc(Cl)cc3)c(Cc3cccc(F)c3)n2c(C)c1Br | 28.5%
COc1cc(C(F)(F)F)c(C(=O)N(C)c2ccc(Cl)cc2)cn1 | -3.26%
c1ccc(-c2nccc(-c3ccc(-n4cnc5ccccc54)cc3)n2)nc1 | 65.6% (active)
O=C(Nc1nnc(-c2ccccc2)o1)c1cc(-c2cccs2)nc2ccccc12 | 40.6% (active)
CCOc1ccc(C(=O)NC2CCN(C(=O)Nc3ccccc3OC)CC2)cc1 | 2.23%
Cc1ccc(C(=O)N/C(=C/c2ccc(-c3cccc([N+](=O)[O-])c3)o2)C(=O)NCCCN(C)C)cc1 | -9.94%
CCCCCCC(=O)Nc1nc(C)c(-c2csc(Nc3cc(Cl)ccc3OC)n2)s1 | 33% (active)
Cc1nn(CC(=O)Nc2ccc3c(c2)nc(CN2CCCCC2)n3C)c(=O)c2ccccc12 | -0.187%
Cc1c(Cl)c([N+](=O)[O-])nn1Cc1ccc(C(=O)N/N=C\c2cc(Cl)ccc2O)o1 | 35.1% (active)
O=C(N/N=C/c1ccoc1)c1ccc(Cl)cc1Cl | -0.584%
